TDP1 cell noCPT = qHTS for Inhibitors of human tyrosyl-DNA phosphodiesterase 1 (TDP1): qHTS in cells in absence of CPT; DT40 Tdp1-/- hTDP1 cells, no CPT, ATP luminescence, 48 h; Potency, µM (titrated, usually from 46.2 µM), without a hit: top-dose activity change, negative = growth inhibition, usual class: inhibitors; actives 15% (n = 420,000); AID 686978, 2013; also: nearly all actives have a fitted effect of over 55% in size
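Readout: luminescence from CellTiter-Glo after 30 min in the dark at RT. Cells: DT40 Tdp1-/- with stable hTDP1, 400/well. Exposure: compounds alone, ≥48 hr, 37 °C.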
TDP1 cell CPT = growth inhibition of DT40 Tdp1-/-;hTDP1 cells with camptothecin (screen for TDP1 inhibitors) | actives 12% (n = 420,000) | AID 686979 | chicken DT40 Tdp1-/-;hTDP1 cells + 20 nM CPT, ATP luminescence, 48 h | Potency, µM (titrated, usually from 46.2 µM), for inactives: at the highest dose activity change, negative = growth inhibition, usual class: inhibitors; also: nearly all actives have a fitted effect of over 55% in size
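Chicken DT40 Tdp1-/- cells stably complemented with human TDP1 were seeded at 400 cells/well in medium containing 20 nM camptothecin, exposed to pin-transferred compounds, and grown at 37 °C for at least 48 hr. Viability was read as ATP luminescence.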
TDP1 block = inhibitors of human tyrosyl-DNA phosphodiesterase TDP1; Q9NUW8; recombinant TDP1, AlphaScreen DNA substrate cleavage; Potency, µM (doses to about 130 µM), for inactives: at the highest dose activity change, negative = inhibition, most hits filed as inhibitors; actives 0.28% (n = 350,000); also: nearly all actives have a fitted effect of over 40% in size
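Here, a 5' biotin and 3' phosphotyrosine-FITC DNA oligonucleotide reports Tdp1 activity: intact substrate bridges AlphaScreen beads, while cleavage leaves a 3' phosphate and drops signal. All incubations at room temperature.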
RORg inh = ROR gamma (mouse) transcription inhibition; Drosophila S2 Gal4-RORgamma UAS-luciferase reporter, 20 h; Potency, µM (doses to about 53.6 µM), for inactives: top-dose activity change, negative = inhibition, actives largely listed as inhibitors; P51450; actives 5.4% (n = 310,000); also: nearly all actives have a fitted effect of over 60% in size
Target sequence (P51450 whole entry, looked up, the tested form may be a part): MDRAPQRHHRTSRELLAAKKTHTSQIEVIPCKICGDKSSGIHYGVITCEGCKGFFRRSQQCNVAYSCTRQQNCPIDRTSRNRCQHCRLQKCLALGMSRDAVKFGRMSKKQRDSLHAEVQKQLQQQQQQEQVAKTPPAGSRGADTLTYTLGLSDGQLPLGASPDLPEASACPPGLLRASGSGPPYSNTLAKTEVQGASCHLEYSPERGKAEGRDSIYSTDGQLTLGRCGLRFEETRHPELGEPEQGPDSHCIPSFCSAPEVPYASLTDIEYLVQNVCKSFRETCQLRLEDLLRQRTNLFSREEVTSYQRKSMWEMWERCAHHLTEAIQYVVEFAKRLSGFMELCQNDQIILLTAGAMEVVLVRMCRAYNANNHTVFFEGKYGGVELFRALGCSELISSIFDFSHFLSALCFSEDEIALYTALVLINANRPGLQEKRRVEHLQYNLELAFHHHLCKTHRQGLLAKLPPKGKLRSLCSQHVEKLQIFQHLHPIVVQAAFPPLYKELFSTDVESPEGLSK
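Stable Schneider cell line, Gal4 DNA-binding domain fused to ROR gamma, UAS-luciferase. Cmpd 1 hr RT → CuSO4 700 uM final → 20 hr RT → luciferase reagent 10 min → luminescence.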
VP16 counter = counter-screen for ROR gamma inhibitors: Gal4-VP16 reporter. Drosophila S2 Gal4-VP16 UAS-luciferase, luminescence, 20 h. Potency, µM (titrated, usually from 53.6 µM), for inactives: at the top dose activity, negative = inhibition, most hits filed as inhibitors. actives 3.5% (n = 310,000);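 also: Gal4-VP16 expression switched on by copper sulfate through the metallothionein promoter; nearly all actives have a fitted effect of over 50% in size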
Active calls of the source: *; u = inconclusive; x = no result given; [ ] = dose if it differs, or a comment. An excerpt weighted towards active compounds, which were near 19% of everything screened. Calls follow the shape of the dose curve; as a rule, active = well fitted curve in the direction sought with a large enough effect; inconclusive = small, poorly fitted or top-dose-only effect, or another doubt; inactive = no such curve, though single readings can be large; an effect the other way counts as inactive or inconclusive. % is scaled to controls: 0 for no effect and ±100 for the full control effect; potency is read from the fitted curve at half-maximal effect.

SMILES | TDP1 cell noCPT | TDP1 cell CPT | TDP1 block | RORg inh | VP16 counter
COc1ccc(C(=O)CSc2nnc(CNc3ccc(C)cc3C)n2Cc2ccco2)cc1 | 23.1µM* | 18.4µM* | 8.2% | 21.8% | 8.2%
NC(=O)C1CCN(C2=C(NS(=O)(=O)c3ccccc3)C(=O)c3ccccc3C2=O)CC1 | u | -23.8% | 8.2% | u | -7.2%
CC(C)(C)OC(=O)N(CCc1ccccc1)Cc1ccccc1OCc1cccc(NC(=O)/C=C/c2ccccc2)c1 | 7.31µM* | 9.2µM* | x | x | x
Cc1cc(Cl)ccc1OCCCC(=O)NCCN1C(=O)S/C(=C\c2cccnc2)C1=O | 16.4µM* | u | -1.8% | 12.7% | -33.3%
Cc1ccc(SCCC(=O)NC(C)C)cc1 | 3.2% | -4.9% | -1.9%[56.1 µM] | u | 12.3%
Cc1cc(NC(=O)Nc2ccc(Cl)cc2)n(C(C)(C)C)n1 | 6.5% | 0.1% | x | 10.9% | -7.4%
O=C(CCCSc1ccc(Cl)cc1)Nc1cc(S(=O)(=O)N2CCOCC2)ccc1O | 23.1µM* | 18.4µM* | 4.3% | x | x
CC(=O)N1C[C@H]2CON(C)[C@H]2C[C@H]1c1cccc(-c2cc(Cl)cc(Cl)c2)c1 | 23.1µM* | u | x | x | x
Cc1cc2c([nH]c3ccccc32)c(C)n1 | -29.2% | 19.0% | 4.7% | 1µM* | -16.0%
NCC1CCN(c2nc3ccccc3c3c2CCCC3)CC1 | 11.6µM* | 20.6µM* | x | x | x
CC1(C(=O)N(CC(=O)NC2CCCC2)C2CCCC2)CC(=O)N=C2C=CC=CN21 (stereo not given) | -8.6% | -21.2% | 1.0% | -28.5% | 2.1%
COc1ccc2c(c1)OC[C@H]1[C@H]2N2C(=O)CN(Cc3ccc(Cl)cc3)C(=O)[C@@]2(C)[C@H]1c1ccccc1 | u | 8.2µM* | 1.1% | x | x
Nc1nccc(-c2nn(-c3ccc(Cl)cc3)ccc2=O)n1 | -14.9% | -11.1% | 0.0% | -1.2% | 0.9%
Cn1nnc(NC(=S)NC(=O)c2cc(Cl)ccc2Cl)n1 | 11.9% | -6.9% | 6.1% | 0.794µM* | 2µM*
CCOC(=O)C1(CCCc2ccccc2)CCN(C(=O)c2cnn(CC)c2)CC1 | 18.4µM* | 25.9µM* | -2.8% | -27.7% | -2.0%
C[C@H](CO)N1C[C@H](C)[C@@H](CN(C)S(=O)(=O)c2ccc(F)cc2)Oc2ccc(NC(=O)c3ccncc3)cc2C1=O | -28.3% | -10.1% | 1.8% | x | x
CCOC(=O)N1CCN(C(=O)c2cccn3c(=O)c4cc(Br)ccc4nc23)CC1 | 1.3% | -4.9% | 3.4% | 5.3% | -2.1%
COc1ccc(N2CCN(c3oc(COc4ccc(Cl)cc4Cl)nc3C#N)CC2)cc1 | 9.2µM* | u | 6.9% | 24.8% | 1.1%
CC(C)CCNC(=O)c1cnc2sc(N3CCCCCC3)nn2c1=O | 20.6µM* | 16.4µM* | 8.4% | x | x
CCSc1nc2ccccc2n1C(=O)c1ccc(S(=O)(=O)N2CCCCCC2)cc1 | u | 0.2% | -4.1% | 1.6% | -9.8%
NC(=O)NC(=O)COC(=O)c1ccc2noc(-c3ccccc3)c2c1 | -8.9% | -10.5% | 0.1% | 10.3% | -0.7%
C/C=C/c1ccccc1OCc1ccc(C(=O)O)o1 | -7.8% | 2.5% | -1.1% | -5.2% | 3.2%
O=C(O)C1CCCCC1C(=O)Nc1cc(Cl)ccc1Cl (stereo not given) | -15.7% | -4.2% | 1.0% | 26.4% | -0.4%
CCOCc1c(C(=O)NC2=Nc3ccccc3NC(CC)=C2C(=O)OCC)oc2ccccc12 | 16.4µM* | 23.1µM* | 6.0% | 5.9% | -12.0%
COc1ccccc1-n1cc(-c2ccc([N+](=O)[O-])cc2)[nH]c1=S | u | 1.1% | -2.6% | 1.58µM* | -22.1%
SMILES | TDP1 cell noCPT | TDP1 cell CPT | TDP1 block | RORg inh | VP16 counter
O=C(NC1CCS(=O)(=O)C1)c1c(NC(=O)C2COc3ccccc3O2)sc2c1CCCC2 (stereo not given) | u | -17.7% | 1.0% | 31.4% | -16.3%
CC(C)CNC(=O)[C@H]1N2C(=O)c3ccccc3C2SC1(C)C (stereo not given in full) | 11.5% | 6.7% | x | 24.1% | 17.9%
O=C(Nc1ccc(O)c2c(=O)cc(-c3ccccc3Cl)oc12)c1ccc(Cl)c(Cl)c1 | -27.0% | -26.8% | 5.6% | 22.8% | 1.7%
CC1CCC(n2c(=S)[nH]c3ccccc3c2=O)CC1 (stereo not given) | u | -10.2% | -2.1% | 0.199µM* | 1µM*
O=C(c1cc2cc(F)ccc2[nH]1)N1CCN(c2cccc(Cl)c2)CC1 | -17.8% | 7.5% | x | 8.1% | 9.7%
COc1ccccc1CN(C)C(=O)C(NC(=O)Cc1cccc2ccccc12)C(C)C (stereo not given) | 23.1µM* | u | -1.3% | -2.6% | 1.9%
CCN(CC)c1ccc(C(=O)Nc2cccc(F)c2)cc1 | u | u | 2.3% | u | u
COC(=O)c1cccc(NS(=O)(=O)c2ccc(OC)cc2)c1C | 6.51µM* | 5.17µM* | -2.5% | u | -22.5%
CC1CCCC(C)N1/N=C/c1ccc(O)c(O)c1 (stereo not given) | 23.1µM* | -16.7% | x | -12.8% | 22.2%
COC(=O)C(C(=O)OC)c1ncc(C(F)(F)F)cc1Cl | 9.7% | -4.5% | -1.8% | -1.0% | -25.2%
CC(C)(C)c1csc(NC(=O)Cn2cnc3ccccc3c2=O)n1 | u | u | 4.1% | 35.9% | 3.6%
Cc1cccc(C(C)C)c1NC(=O)CN(C)Cc1cccc(F)c1 | 23.1µM* | u | -5.8% | 13.0% | 1.0%
CCOC(=O)/C=C/C(=O)Nc1cccc([N+](=O)[O-])c1 | 4.11µM* | 1.64µM* | -2.3% | 17.0%[10 µM] | u
NC(N)=NCC(O)CN(c1ccccc1)c1ccccc1 (stereo not given) | 14.6µM* | u | 0.0% | -5.7% | 8.0%
Cc1ccc(C2C(C#N)=C(N)Oc3cc(C)oc(=O)c32)o1 (stereo not given) | 18.4µM* | 18.4µM* | -2.4% | u | u
O=C(Nc1nnc(C2=COCCO2)o1)c1ccc(S(=O)(=O)N2CCCCC2)cc1 | u | u | 8.1% | 1.26µM* | 3.16µM*
N/C(=N\c1nc2c(c(=O)[nH]1)CCCC2)Nc1ccccc1 | u | -26.7% | 1.0% | 10.8% | 1.6%
COC(=O)CCC(=O)OC1(C)C(=O)C=C2C=C(C3CC3)N(C(CO)CO)C=C2C1=O (stereo not given) | 8.1% | 4.5% | 7.1%[12.3 µM] | -24.9% | 4.2%
COc1cccc(-c2cc(N3CCN(C(=O)c4ccoc4)CC3)n3nc(-c4cccc(Cl)c4)cc3n2)c1 | 8.2µM* | 14.6µM* | x | x | x
CC1CC(C)(C)C2=NCCN21 (stereo not given) | -1.5% | 18.7% | x | x | x

Assay outcomes as filed in PubChem BioAssay.
